Assay outcomes as filed in PubChem BioAssay.
A549 viability = counter-screen for Nrf2 inhibitors: cytotoxicity in A549 cells | Potency, µM (highest dose often 46 µM), for the others: top-dose activity change, negative = cytotoxicity, actives largely listed as inhibitors | AID 504648 | A549 ARE-Fluc cells, CellTiter-Fluor viability, 18-24 h | 390,000 tested, 0.16% active; further: potency means the concentration at half of the fitted maximal effect; on the % scale 0 is the no-effect control and ±100 the full control effect
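A549 ARE_Fluc cells in 5% FBS OPTI-MEM were exposed to compounds in concentration-response for 18-24 h at 37 deg C. Viability was read by CellTiter-Fluor fluorescence (Ex 405/Em 525) after 30 min, before the luciferase read.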
Anesthetic bind = binds horse apoferritin like a general anesthetic; P02791; apoferritin/1-aminoanthracene competitive binding, fluorescence; Potency, µM (doses to about 77.5 µM), inactives show at the highest dose activity change, negative = displacement, usual class: inhibitors; 350,000 tested, 0.074% active; further: potency means the concentration at half of the fitted maximal effect; on the % scale 0 is the no-effect control and ±100 the full control effect; nearly all actives have a fitted effect of over 20% in size
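Read-out: endpoint 1-AMA fluorescence, excitation 380 nm and emission 535 nm, after compounds sit 10 min at room temperature with 10 uM horse-spleen apoferritin in 50% saturated 1-AMA/PBS. Values come from four-parameter Hill fits.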
Giardia killer = Giardia lamblia killing; Giardia lamblia trophozoite viability; AID 540267; 340,000 tested, 0.15% active; activity change, % at 7.66 µM, hits read low; in the data active means activity change below about -80%; inconclusive means between about -30% and that limit;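 further: parasites exposed to compound for two days anaerobically before the ATP read; on the % scale 0 is the no-effect control and ±100 the full control effect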
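Compounds were tested on trophozoites seeded at 100 cells/well and held 48 hrs at 37 deg C anaerobically. An ATP-based luminescent kit measured the remaining live cells.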
Nrf2 ARE act = activators of Nrf2 (ARE) signaling; 410,000 tested, 0.31% active; Potency, µM (doses to about 46.1 µM), for the others: top-dose activation, hits mostly activators; AREc32 ARE-luciferase reporter (MCF7-derived line), luminescence, 24 h; AID 624171; further: potency means the concentration at half of the fitted maximal effect; % of control where 0% means no effect; nearly all actives have a fitted effect of over 65% in size
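Nrf2 activation is followed as ARE-luciferase induction in the AREc32 line after one day of compound treatment; luminescence is read with Steady-Glo.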
Nrf2 block = Nrf2 pathway inhibition | A549 ARE-Fluc reporter, luciferase luminescence, 18-24 h | Potency, µM (titrated, usually from 46 µM), without a hit: at the highest dose activity change, negative = inhibition, actives largely listed as inhibitors | 360,000 tested, 2.1% active | AID 504444; further: potency means the concentration at half of the fitted maximal effect; on the % scale 0 is the no-effect control and ±100 the full control effect; nearly all actives have a fitted effect of over 60% in size
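Quantitative HTS in A549 cells stably bearing an antioxidant response element-firefly luciferase construct. Inhibition of Nrf2-driven transcription was scored by luminescence after 18-24 h of compound exposure at 37 °C.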
mIDH1 inhibitor = human IDH1 R132H inhibition | O75874 | IDH1-R132H enzyme, NADPH consumption, diaphorase/resazurin fluorescence | Potency, µM (series often up to 76.6 µM), without a hit: at the highest dose activity change, negative = inhibition, usual class: inhibitors | 390,000 tested, 0.093% active | AID 602179; further: potency means the concentration at half of the fitted maximal effect; on the % scale 0 is the no-effect control and ±100 the full control effect; nearly all actives have a fitted effect of over 65% in size
Target sequence (O75874 whole entry R132H, stated change not applied): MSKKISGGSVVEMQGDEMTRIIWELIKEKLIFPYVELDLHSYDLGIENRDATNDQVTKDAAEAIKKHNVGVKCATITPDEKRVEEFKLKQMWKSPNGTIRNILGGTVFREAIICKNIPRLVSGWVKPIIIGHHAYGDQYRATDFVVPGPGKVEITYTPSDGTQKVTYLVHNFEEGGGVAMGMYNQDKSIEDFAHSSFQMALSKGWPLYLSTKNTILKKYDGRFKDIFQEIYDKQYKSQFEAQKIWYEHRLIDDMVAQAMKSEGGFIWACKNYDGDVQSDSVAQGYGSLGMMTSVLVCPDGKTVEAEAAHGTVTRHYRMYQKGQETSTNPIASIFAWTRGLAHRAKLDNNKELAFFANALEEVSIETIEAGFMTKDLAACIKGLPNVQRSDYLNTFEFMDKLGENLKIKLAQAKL
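IDH1-R132H (0.5 ug/mL) preincubated 30 min with compound, then NADPH (0.016 mM) and alpha-KG (2 mM) added; 80 min at RT, pH 7.5. Remaining NADPH coupled via diaphorase/resazurin to fluorescence (540/590 nm); concentration-response curves normalized to no-enzyme control.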
Active calls of the source: *; ? = inconclusive; . = no result given. Shown are actives, neighbours in structure and some others; about 2.3% of the full set was active somewhere. Unless noted, the call rests on the fitted dose curve; in most records, active means well fitted curve in the direction sought with a large enough effect; inconclusive means small, poorly fitted or top-dose-only effect, or another doubt; inactive means no such curve, though single readings can be large; an effect the other way counts as inactive or inconclusive.

SMILES	A549 viability	Anesthetic bind	Giardia killer	Nrf2 ARE act	Nrf2 block	mIDH1 inhibitor
O=C(Cn1cc(CNC(=O)c2ccccc2)nn1)Nc1cc(C(F)(F)F)ccc1Cl	0%	.	.	.	8%	.
COc1ccc(N=c2nc(-c3ccccc3)n(-c3ccc(C)cc3)s2)cc1	-17%	.	12	.	?	.
O=S(=O)(Nc1nc2ccccc2nc1N1CCN(c2ccccc2F)CC1)c1ccc(Cl)cc1	?	3%	-7	-1%	23µM*	-4%
O=C(/C=C/c1ccc(Cl)cc1)NC(=S)Nc1ccc(N2CCOCC2)c(Cl)c1	-12%	-15%	-1	-1%	16µM*	-4%
Cc1ccccc1Cn1cc(NC(=O)c2cc3nc(-c4ccco4)cc(C(F)(F)F)n3n2)cn1	-2%	-16%	11	0%	?	10%
NC(=O)c1ncn([C@@H]2O[C@H](CNCc3c(OCc4ccccc4F)ccc4ccccc34)[C@@H](O)[C@H]2O)n1	-3%	.	7	0%	-2%	-5%
CCCCNc1nc(C)nc2c1nc(-c1ccccc1)n2CC1CCN(C)CC1	.	-14%	.	.	.	.
Clc1ccc(-c2csc(N/N=C/c3cccnc3)n2)c(Cl)c1	2%	-10%	11	5%	13µM*	-3%
COc1ccc(-n2nc([N+](=O)[O-])c(=NCCC3=CCCCC3)n2O)cc1	-21%	?	-91*	6%	?	1%
N#CN1CCC(N[S+](=O)([O-])c2cccc(F)c2)CC1	1%	.	.	.	12%	.
CC1=C(C#N)C(c2ccccc2)C2=C(N1)c1ccccc1C2=O (configuration not stated)	?	-16%	-4	0%	23µM*	-14%
CC(C)NC(=O)COC(=O)CNC(=O)C1CCCCC1	3%	.	-7	.	5%	.
COc1ccc(NC(=O)C(OC(=O)CNC(=O)c2ccccc2)c2ccccc2)c(C)c1 (configuration not stated)	-1%	.	.	.	26%	.
Oc1cccc(C(Nc2nccs2)c2ccc3cccnc3c2O)c1 (configuration not stated)	-23%	-13%	5	0%	16µM*	0%
CC(C)N(C(=O)c1cc2c(Cl)nc3ccccc3c2s1)C1CCCCC1	-1%	-2%	.	-1%	11%	-11%
COc1cc(-c2ccc3ncnc(NCc4nc(C)cs4)c3c2)cc(OC)c1OC	-2%	.	.	.	?	.
Cc1cc(Nc2ccccc2)n(-c2nc3ccccc3[nH]2)n1	-8%	-7%	-2	10%	16µM*	-2%
Cc1ccc(NC(=O)CCCCCN2C(=O)[C@@H]3Cc4ccccc4CN3C2=O)c(Cl)c1	-21%	-16%	10	0%	23µM*	-1%
O=C(N/N=C\c1ccco1)c1cncc(Br)c1	.	-2%	.	.	.	.
O=C(Cc1csc(-c2cccc(Cl)c2)n1)Nc1cccc(S(=O)(=O)NC2=NCCC2)c1	-4%	.	9	0%	23µM*	-2%
Cc1ccc(SCc2nc(-c3ccc(C(=O)NCC(C)c4ccccc4)cc3)oc2C)cc1 (configuration not stated)	8%	-11%	.	4%	9.2µM*	6%
COC(=O)c1ccc(N2C(c3cc(OC)cc(OC)c3)=Cc3ccc(-c4ccc(C(N)=O)cc4)cc3C2CC(=O)C2CC2)cc1 (configuration not stated)	.	.	.	5%	.	.
COC(=O)c1cc(NC(=O)CN(c2ccccc2OC)S(=O)(=O)c2ccccc2)ccc1Cl	2%	-14%	8	0%	?	3%
CC1=NN(c2nc3ccccc3[nH]2)C(=O)/C1=C/N(C)C	-3%	-4%	?	0%	18µM*	-3%
